PLK1 PBD block: blocks phosphopeptide binding to human PLK1 polo-box domain | P53350 | Potency, µM, for the others: max response, negative = inhibition, most hits filed as inhibitors | Plk1 PBD binding of FITC phosphopeptide, fluorescence polarization | 360,000 tested, 2.8% active; further: potency means the concentration at half of the fitted maximal effect; series mostly up to about 57 µM; on the % scale 0 is the no-effect control and ±100 the full control effect; nearly all actives have a fitted effect of over 65% in size
Target sequence (P53350 whole entry, looked up, the tested form may be a part): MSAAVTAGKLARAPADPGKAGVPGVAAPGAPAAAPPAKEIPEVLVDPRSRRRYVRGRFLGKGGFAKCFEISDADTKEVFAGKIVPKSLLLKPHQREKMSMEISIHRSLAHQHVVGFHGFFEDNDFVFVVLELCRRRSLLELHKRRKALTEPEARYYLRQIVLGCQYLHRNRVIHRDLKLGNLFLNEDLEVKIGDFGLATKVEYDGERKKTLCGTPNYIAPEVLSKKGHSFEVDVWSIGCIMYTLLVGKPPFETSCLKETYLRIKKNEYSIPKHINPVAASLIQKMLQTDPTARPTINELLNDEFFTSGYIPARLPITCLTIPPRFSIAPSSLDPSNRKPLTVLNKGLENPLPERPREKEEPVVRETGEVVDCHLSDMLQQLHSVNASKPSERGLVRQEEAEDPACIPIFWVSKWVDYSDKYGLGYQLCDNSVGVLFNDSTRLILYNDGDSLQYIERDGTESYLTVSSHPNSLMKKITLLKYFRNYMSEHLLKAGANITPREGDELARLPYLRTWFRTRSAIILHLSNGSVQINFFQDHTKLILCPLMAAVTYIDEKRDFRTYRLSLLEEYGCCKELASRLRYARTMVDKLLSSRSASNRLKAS
PI5P4Ka inh: inhibitors of human PI5P4K alpha | P48426 | PI5P4Kalpha enzyme, ADP-Glo luminescence, 60 min; stronger effect = lower value | max response, % | 330,000 tested, 1.2% active | AID 652105; active means max response of -50% or lower; inconclusive means between -30% and -50%; inactive means -30% or higher; further: value at the top dose of about 77 µM; on the % scale 0 is the no-effect control and ±100 the full control effect
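Single end-point luminescence (ADP-Glo) quantified ADP from PI5P4Kalpha turnover; ATP 5 microM final, 1 h at RT, 0.1% CHAPS and 0.28 mM EGTA in HEPES pH 7.4.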
G9a block: blocks human histone lysine methyltransferase G9a. Q96KQ7. G9a H3K9 monomethylation, AlphaScreen, 2 h. Potency, µM (highest dose often 102 µM), for inactives: at the top dose activity, negative = inhibition, most hits filed as inhibitors. 350,000 tested, 8.8% active; further: potency means the concentration at half of the fitted maximal effect; on the % scale 0 is the no-effect control and ±100 the full control effect; nearly all actives have a fitted effect of over 75% in size
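Signal arises when biotinylated H3K9 peptide, once monomethylated, bridges streptavidin donor and antibody-captured acceptor beads. Enzyme at 20 nM was preincubated 15 min with test compounds; peptide 500 nM and SAM 20 uM then reacted for 2 h.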
JMJD2A Tudor inh: inhibitors of human JMJD2A Tudor domain; Potency, µM (doses to about 114 µM), without a hit: at the highest dose activity change, negative = inhibition, actives largely listed as inhibitors; 390,000 tested, 4.4% active; AlphaScreen JMJD2A-Tudor / H3K4me3 peptide binding; O75164; further: potency means the concentration at half of the fitted maximal effect; on the % scale 0 is the no-effect control and ±100 the full control effect; nearly all actives have a fitted effect of over 50% in size
BAZ2B inh: BAZ2B (human) inhibition. Q9UIF8. AlphaScreen BAZ2B-H3K14Ac peptide displacement. Potency, µM (series often up to 114 µM), for inactives: at the highest dose activity change, negative = inhibition, most hits filed as inhibitors. 360,000 tested, 4.4% active. AID 504333; further: potency means the concentration at half of the fitted maximal effect; on the % scale 0 is the no-effect control and ±100 the full control effect; nearly all actives have a fitted effect of over 60% in size
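BAZ2B (50 nM) with biotin-H3(5-23)K14Ac peptide (50 nM) in PBS pH 7.4, 0.01% Tween-20, preformed 30 min, then compound 30 min at room temperature; top concentration 110uM. AlphaScreen streptavidin donor/nickel chelate acceptor beads (10 ug/mL final), 20 min dark, signal read.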
HP1b chromo inh: blocks HP1-beta chromodomain binding to methylated histone tails; AlphaScreen HP1-beta / biotin-H3K9me3 peptide binding; Potency, µM (top dose mostly 114 µM), without a hit: at the top dose activity change, negative = inhibition, actives largely listed as inhibitors; 390,000 tested, 0.56% active; further: potency means the concentration at half of the fitted maximal effect; nearly all actives have a fitted effect of over 70% in size
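Compound inhibition of the preformed complex between 50 nM HP1-beta and 50 nM biotinylated H3K9me3 peptide was read by AlphaScreen. Buffer was PBS pH 7.4 with 0.01% Tween-20. Incubations ran 30 min at room temperature, with 10 ug/mL donor/acceptor beads.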
* hit, by the source's call; ? = inconclusive; . = not tested or not shown; [ ] = another dose, or the depositor's remark. Only some compounds are listed: those with a hit (about 12% of all), similar ones and a draw of the others. Unless noted, the call rests on the fitted dose curve; in most records, active means well fitted curve in the direction sought with a large enough effect; inconclusive means small, poorly fitted or top-dose-only effect, or another doubt; inactive means no such curve, though single readings can be large; an effect the other way counts as inactive or inconclusive.

SMILES	PLK1 PBD block	PI5P4Ka inh	G9a block	JMJD2A Tudor inh	BAZ2B inh	HP1b chromo inh
CCOC(=O)c1cc(-c2ccc(Cl)cc2)nc2c1c(C)nn2CCC#N	-2%	1	68%[12.7 µM]	19%	3%	43%
COc1ccc(-n2c(C(C)n3nc(C)c([N+](=O)[O-])c3C)n[nH]c2=S)cc1 (centres undefined)	-6%	-1	6.3µM*	13µM*	-5%	40%
COc1ccc(CNC(=O)Cc2c(C)c3cc4c(C)coc4cc3oc2=O)cc1	.	.	2%[59 µM]	-29%	-15%	4%
CC(C)c1cnc2c(c1SCC(=O)NCc1ccccc1Cl)c(=O)n(C)c(=O)n2C	.	.	-22%[59 µM]	-3%	2%	24%[57 µM]
Cc1[nH]c(-c2ccc3c(c2)OCO3)nc1C(=O)O	-8%	?	10µM*	22µM*	50µM*	10%
CCOC(=O)c1nn(-c2ccccc2C)c(=O)c(C#N)c1C	-6%	-7	89µM*	-5%	6%	21%
CCOc1cc(C(=S)N2CCOCC2)ccc1OC(=O)c1cc(OC)c(OC)c(OC)c1	-6%	7	4%	-15%	-18%	30%
CCOc1ccc(C2CC(=O)NC(NC(=O)c3cccc(Cl)c3)=N2)cc1 (centres undefined)	.	.	0%[59 µM]	-10%	4%	8%
Cc1ccc(S(=O)(=O)N/N=C2\C(=O)C3(C)CCC2C3(C)C)cc1 (centres undefined)	-2%	-7	14µM*	-8%	?	52%
CCOc1cc(N2CCOCC2)c(OCC)cc1NC(=O)c1c(C)noc1C	1%	7	16µM*	-16%	-2%	18%
COc1cccc(/C=N/Nc2ccc(S(=O)(=O)O)cc2)c1O	-3%	.	2.2µM*	-15%	?	27%
CN(CCC1CCCCO1)C(=O)CCc1nnc(Cc2c[nH]c3ccccc23)o1 (centres undefined)	5%	2	79µM*	-8%	-15%	35%
O=C(N1CCc2[nH]c3ccccc3c2C1)C(F)(F)F	38µM*	-3	10%	-22%	-23%	13%
O=C(/C(C=Nc1ccc(Br)cc1)=C(/O)c1ccco1)C(F)(F)F	-5%	-6	45µM*	-25%	-1%	38%
CNCCCCOc1ccc(C(C)(C)C)cc1Cl	-14%	4	14µM*	5.6µM*	?	?
CC1=C(C(=O)N2CCCCCC2)CC(CC(=O)NC2CCCCC2)C(=O)N1Cc1ccc(C(C)(C)C)cc1 (centres undefined)	-12%	-5	.	.	.	.
N#Cc1nc(COc2ccc(Br)cc2)oc1N1CCCC1	-5%	-2	?	?	25µM*	?
O=C(C1=C(O)C(=O)N(CCN2CCOCC2)C1c1ccncc1)c1ccco1 (centres undefined)	-7%	2	?	14%	-26%	8%
Cc1ccc(NS(=O)(=O)c2cc([N+](=O)[O-])ccc2NNC(=S)Nc2cc(C)ccc2C)c(C)c1	?	-20	2.5µM*	40µM*	32µM*	?
CCOc1cc(C2NC(=O)NC(C)=C2C(=O)OCC2CCCCC2)ccc1O (centres undefined)	-2%	2	12%	-15%	-31%	0%
Cc1cnc(NC(=O)COc2ccccc2)s1	30µM*	-1	2%[59 µM]	89µM*	-3%	-9%
CC(C)(C)n1nnnc1C(c1cccnc1)N1CCN(c2ccccc2F)CC1 (centres undefined)	-8%	9	-3%[59 µM]	-8%	1%	32%
Cc1ccc(N2CCOCC2)c2c1C(=O)c1ccccc1C2=O	-13%	1	3.5µM*	32µM*	14µM*	13µM*
COC1C[C@@H](O[C@@H]2C(C)C(=O)OC(C)C(C)[C@H](OC(C)=O)C(C)C(=O)[C@@]3(CO3)CC(C)C(OC3OC(C)CC(N(C)C)[C@H]3OC(C)=O)C2C)OC(C)[C@@H]1OC(C)=O (some centres undefined)	.	.	-23%[2.33 µM]	.	.	.
COC(=O)C(=O)/C=C(\O)c1ccc(C)cc1	-17%	2	2µM*	79µM*	?	11%
SMILES	PLK1 PBD block	PI5P4Ka inh	G9a block	JMJD2A Tudor inh	BAZ2B inh	HP1b chromo inh
CCN1CCN(CCCOc2ccc(-c3ccccc3)cc2)CC1	-9%	.	19%[59 µM]	-28%	10%	4%
O=C(O)/C(=C\c1ccco1)NC(=O)c1cccc2ccccc12	?	.	.	89µM*	?	-11%
CCOC(=O)N1CCN(C(=O)Nc2ccccc2Cl)CC1	-6%	.	3%[59 µM]	-17%	-2%	19%
CC(=O)Nc1c(C)ccc2nsnc12	-1%	5	10%[59 µM]	-8%	-3%	32%
Cc1ccc(/C=N/NC(=O)CN2CCN(S(=O)(=O)c3ccc(Br)cc3)CC2)s1	-7%	8	?	-11%	-1%	16%
O=C(O)c1ccccc1OP(=O)(O)O	.	.	0%[21.5 µM]	.	.	.
Nc1ncnc2c1ncn2C1OC(C(=O)NC2CC2)C(O)C1O (centres undefined)	-6%	13	-5%[59 µM]	-13%	-2%	28%
O=C(CN1CCN(c2ccccc2)CC1)Nc1ccc2c(c1)OCCO2	-1%	1	-8%	-24%	-18%	2%
Cc1cc(=O)n(Cc2ccc(Br)cc2F)c2c1c(C)nn2-c1ccccc1	.	.	31%[59 µM]	15%	5%	65%
CCCCc1nc2ccn(CC(=O)N(C)C)c(=O)c2n1Cc1ccc(-c2ccccc2-c2nn[nH]n2)cc1	.	.	-9%[59 µM]	.	.	.
N#Cc1ccc(C(=O)OCC(=O)NC2CCCC2)cc1	-1%	8	45µM*	-3%	5%	32%
COc1ccc2[nH]cc(CCNc3ccnc(-c4ccc(N(C)C)cc4)n3)c2c1	.	.	3%[0.501 µM]	.	.	.
COc1cccc2c1C(=O)c1c(O)c3c(c(O)c1C2=O)C[C@@](O)(C(=O)CO)C[C@@H]3O[C@H]1C[C@H](N)[C@H](O)[C@H](C)O1	?	0	22µM*	-13%	35µM*	16%
CN1C(=O)/C(=C/c2cccc([N+](=O)[O-])c2)C(=O)N1c1ccccc1	2.4µM*	-24	14µM*	?	-34%	3%
Cc1cc(NC(=O)COC(=O)CNC(=O)c2cccs2)c([N+](=O)[O-])cc1C	-17%	-16	2%[0.501 µM]	-29%	-8%	-4%
COc1cccc(N=C2NC(=O)/C(=C/c3cc([N+](=O)[O-])ccc3O)S2)c1	29%	-76*	?	?	56µM*	?
Cc1cccc(NC(=S)NCc2ccc3c(c2)cc(C)n3C)c1C	-18%	-1	3%[59 µM]	35µM*	35µM*	?

Assay outcomes deposited in PubChem by National Center for Advancing Translational Sciences (NCATS).
